This is an account of results in PubChem BioAssay (NCI).

The panel holds about 83,000 compounds, 20% with a hit somewhere; the sample as a whole holds those more often.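 Plates (96-well) were seeded with cells, treated with compound at one concentration, and incubated for 48 hours before percent growth was determined.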 Unmarked numbers belong to inactive results. Active and inactive are the calls of the source. Rule for the calls: active = growth percent below 10; inactive = the rest.

The test relates to HL-60(TB) leukemia. Description: NCI-60 one-dose screen, 48 h (100 = growth as untreated, 0 = no growth, -100 = all killed). The following applies: 10 µM unless noted.
Regarding `CN(C)CCCn1c2c(c3ccc(N4CCNCC4)cc3c1=O)C(=O)c1ccccc1-2`, the growth is 8.73% (active). Next, `COCCOCCOCc1n(Cc2ccc3ccccc3n2)c2ccccc2[n+]1Cc1ccc2ccccc2n1`: -42.9% (active); `CC12O[C@H](C[C@@H](OC(=O)CCC(=O)O)[C@H]1O)n1c3ccccc3c3c4c(c5c6ccccc6n2c5c31)C(=O)NC4=O`: 66.7%; `CN1CCN(CCOc2ccc(-c3cnc4c(-c5ccc(F)cc5)cnn4c3)cc2)CC1`: 2.46% (active).
